Experimental data: ChEMBL document CHEMBL4888484, “Replenishing the malaria drug discovery pipeline: Screening and hit evaluation of the MMV Hit Generation Library 1 (HGL1) against asexual blood stage Plasmodium falciparum ,using a nano luciferase reporter read-out” (2022)
Out of some 4,800 compounds screened, about 410 (8.5%) showed an effect of 50% or more. For the sample, strong results were picked, then their nearest neighbours and some compounds at random.

Test system: Plasmodium falciparum
Experiment: Confirmatory screen in NF54 pLDH assay, in single point, at 2uM, 72h
Format: functional, Erythrocyte
Details: timepoint 72 hour

SMILES | % Inhibition [%]
Cc1nnc(-c2cnn(C)c2N)n1C[C@H]1CCCO1 | 9
Cc1cnccc1NCCNC1CCN(c2ccc(Cl)cc2)CC1 | 96
C=C1C(C)C2C(Cc3c[nH]c4ccccc34)NC(=O)C23C(=O)CC(O)C(O)CC(C)C/C=C/C3C1O (configuration not stated) | 65
Cc1ccc(C)c(-c2nc(Cn3c(=O)c4c(C)cc(C)nc4n(C)c3=O)c(C)o2)c1 | 3
CCOc1cccc2c1OC1(C)C(C(=O)Nc3ccc(C)cc3C)C2NC(=O)N1c1ccccc1 (configuration not stated) | -7
CCCNC(=O)CS(=O)(=O)Cc1cccc(Br)c1C | -14
CC(C)[C@H](NC(=O)c1ccc(Cl)cc1Cl)C(=O)O | -5
O=C(Nc1nc2cccc(Cl)c2o1)c1cccc(F)c1 | 92
Cc1ccn(-c2ccc(C(=O)NC3CCCC3)cn2)n1 | -9
CC(C)(C)OC(=O)N1CCC(c2c(C(=O)Nc3ccc(Cl)cc3Cl)cnn2-c2cccc(F)c2)CC1 | -3
CCC(C(=O)Nc1cc(C)on1)(C(F)(F)F)C(F)(F)F | 9
Cc1n(CC(=O)c2ccccc2)c2ccccc2[n+]1CC(=O)c1ccccc1 | 66
CN1C(=O)N(c2cc(Cl)cc(Cl)c2)C(=O)[C@]12CN(c1ccc(C(=O)O)cn1)C[C@H]2c1ccc(C#N)cc1 | 15
CC1(C)Cc2nc3ccccc3c(NCc3ccccc3)c2[C@@H](O)C1 | 54
CC1(C)C(NCC(O)COc2ccc(F)c(F)c2)[C@@H]2CCC[C@@H]21 (some centres not stated) | 75
Cc1cc2ncn(CN3CC[C@@H](NC(=O)OC(C)(C)C)C3)c2cc1C | -7
CCOC(=O)CNc1ccc(F)c(Cl)c1 | -3
COc1ccccc1Cc1nnc2n1CCCC2 | 8
CCN1CCN(c2cccc(NC(=O)c3cc(F)cc4c(=O)c5cc(F)ccc5[nH]c34)c2)CC1 | 96
COc1ccc(OCc2nc3cc4c(cc3cc2C(=O)O)OCO4)cc1 | 5
Cc1nc2nnnn2c(C)c1C/C=C/c1ccccc1 | 8
COc1nc(NC2CCS(=O)(=O)CC2)ncc1F | 77
Cc1c(CN(C)C(=O)Cn2ncc(Br)c2C)cnn1C | 4

SMILES | % Inhibition [%]
CN1CCCN(c2ccnc3ccsc23)CC1 | 39
O=C(NCCN1CCCC1)c1ccc2nc(-c3ccc(Cl)cc3)cn2c1 | 70
COc1ccc(CN(Cc2ccncc2)CC2CCN(C3CCN(C)CC3)CC2)c(F)c1 | 93
C[C@H]1CCC[C@@H](NCCc2ccccc2)CCC/C=C/c2cc(O)cc(O)c2C(=O)O1 | 72
COc1ccc(C(=O)Nc2nnc([C@H]3CC(=O)N(c4ccc(C)cc4)C3)o2)cc1OC | -19
COc1cccc(S(=O)(=O)N2CCC(OCCOCc3ccccc3)CC2)c1 | 10
C[C@H](C(=O)NCC1CCN(Cc2ccccc2F)CC1)C1CCOCC1 | 3
O=C(NCc1ccc2c(c1)OCO2)C(F)(F)C(F)(F)C(F)(F)C(F)(F)C(=O)NCc1ccc2c(c1)OCO2 | -19
Cc1cc2[nH]ncc2cc1NC(=O)c1ccco1 | 9
CC1CCCN(C2(N3CCCC(C)C3)C(=O)Nc3ccc(F)cc32)C1 (configuration not stated) | 19
C[C@H](Oc1ccc(F)cc1)C(=O)N1CCC(c2nc3cc(Cl)ccc3s2)CC1 | -1
Cc1cc(C)cc(NC(=O)Cc2nc(C)c(C(=O)NCc3ccccc3)s2)c1 | 5
CC(C)CCO[C@@H](C)C(=O)NC1CCN(CC(=O)NC(C)C)CC1 | 5
O=C(NCCc1ccc(O)cc1)c1ccc2n[nH]c(=O)n2c1 | -20
COc1cccc(-c2cc3c(N4CCC(C(=O)NC[C@H]5CCCO5)CC4)nccn3n2)c1 | 5
Cc1cccc(CNc2cc([C@H]3C[C@@H](N)C3)nc(N3CCCC3)n2)c1 | 14
O=C(Nc1ccccc1)C1=NN(CC(=O)N2CCCCC2)C(=O)CC1 | -1
O=C(Nc1ccn(Cc2cccnc2)n1)c1ccc(-c2ccccc2F)o1 | 6
O=C(Nc1ccc(N2CCOCC2)c(F)c1)OCc1ccccc1 | 2
COc1ccc2c(c1)CN(C(=O)C1CC3CCC1C3)CC2 (configuration not stated) | 11
O=C(C1CCC1)N1CCC[C@H]1c1nc(C2CCOCC2)no1 | 12
CCN1C(=O)[C@]2(NC3(CCCCC3)C(=O)N2CC)c2ccccc21 | -11
COc1cc(CN(CC(N)=O)C(C)C)ccc1C | 9

SMILES | % Inhibition [%]
N#Cc1cccc(-c2c[nH]c(CNc3nc4cc(C(F)(F)F)ccc4s3)n2)c1 | 7
O=C(Cc1nnc2ccc(C(=O)Nc3ccccc3)cn12)Nc1ccc(F)cc1 | 8
CCc1sc(N(C(=O)Cc2ccccc2)c2ccc(C)cc2C)nc1-c1ccc(Cl)cc1 | 12
COc1ccc(C(=O)N2CC[C@H](c3nc(C4CCOCC4)no3)C2)cc1OC | 11
CCc1ccc(NC(=O)[C@H]2CCCN(c3nc4cccnc4n(Cc4ccccc4)c3=O)C2)cc1 | -14
COc1ccc(NS(=O)(=O)c2ccc(NC(=O)CN(c3ccc(F)cc3)S(C)(=O)=O)cc2)cc1 | 12
O=c1c2ccccc2nc2cc(-c3ccc(O)cc3)c(-c3ccccc3)nn12 | 28
Cc1ccc(NCc2ccc(OCc3cccc4ccccc34)c(Br)c2)cc1 | 11
O=C(NC1CCCCC1)c1nn(-c2ccccc2)c(=O)c2ccccc12 | -12
O=C(c1ccccc1)n1c(=O)n(C(=O)c2ccccc2)c2ccccc21 | 7
CCn1ncc(NC(=O)c2cc(-c3ccccc3)on2)c1C | -19
CNC(=O)[C@@H]1C[C@H](NCc2cc(OC)c(OC)c(OC)c2)CN1CC(c1ccccc1)c1ccccc1 | 50
Cc1cc(N(C)CCC2CC2)nc([C@H](C)N(C)CCC2CC2)n1 | 61
CCOc1ccc(C2C(C(=O)O)CCC(=O)N2C2CCCCC2)cc1 (configuration not stated) | 10
CCCc1noc([C@H]2CC(=O)N(c3ccccc3C)C2)n1 | 8
COc1ccc(-c2nccn3cc(C(=O)NCCN(C)C4CCCCC4)nc23)cc1 | 5
COc1ccc2cc3n(c2c1)C[C@](C(=O)NC1CCCCCC1)(c1ccccc1)N(Cc1ccccc1F)C3=O | -26
O=C(N[C@H]1CCCc2occc21)c1ccco1 | 7
CCc1ccc(-c2cc3n(n2)C[C@@](C)(C(=O)NC2CCCCC2)N(c2cc(C)cc(C)c2)C3=O)cc1 | 58
COc1cc(NC(=O)N2CC(c3noc(-c4ccccc4)n3)C2)cc(OC)c1OC | 3
CCc1ccccc1Nc1nc(C)c(C(=O)NCc2cccnc2)s1 | -22
